According to PubChem BioAssay (EPA / NIEHS):
Values joined by “and” are separate entries in the source; they are usually repeats but may differ in a detail not shown here. Equal entries are not always repeated. Results filed as inconclusive are left out. Active and inactive are the calls of the source. How the source made its calls, unless noted: active means hit-call score of the fitted dose curve at least 0.9, where 1 is the maximum; inactive means score below 0.9.

Read-out: not listed separately
Assay: BSK_4H_Eotaxin3: BioMAP Diversity Plus: 4H Assay for Eotaxin 3 Biomarker Activity (AID 2283000);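 on outcome: CCL26 protein level quantified by ELISA in parallel with SRB cytotoxicity check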
Conditions: primary human endothelial cells (HUVEC); actives raise or lower the signal
How it was run: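 HUVEC, 24 h post-dose, ELISA for Eotaxin-3/CCL26. Gain or loss of signal fitted bidirectionally vs DMSO baseline.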

Row | Structure (SMILES) | outcome | AC50
1 | CCOC(=O)CC(=O)C(F)(F)C(F)(F)F | inactive | –
2 | CCN(CC)c1ccc(C=O)c(O)c1 | inactive | –
3 | FC(F)(F)C(F)(F)C(F)(F)CC1CO1 (stereo not given) | inactive | –
4 | OCC(O)CC(F)(F)C(F)(F)C(F)(F)C(F)(F)F (stereo not given) | inactive | –
5 | OC(O)C(F)(F)C(F)(F)F | inactive | –
6 | NC(O)(C(F)(F)F)C(F)(F)F | inactive | –
7 | FC(F)(F)C(F)(F)C(F)(F)C(F)(F)C(F)(F)C(F)(F)CC[Si](Cl)(Cl)Cl | inactive | –
8 | O=C=NCc1cccc(CN=C=O)c1 | inactive | –
9 | Cc1cc(O)c(C(C)(C)C)cc1C(C)(C)C | – | 4.12 µM (active)
10 | NC(=O)C(F)(F)C(F)(F)C(F)(F)F | inactive | –
11 | C=CC(=O)OCC(F)(F)C(F)(F)C(F)(F)COC(=O)C=C | – | 9.89 µM (active) and 8.33 µM (active)
12 | Cc1ccc(S(=O)(=O)C(I)I)cc1 | – | 1.84 µM (active)
13 | COC(F)(C(F)F)C(F)(F)F (stereo not given) | inactive | –
14 | CC1=CC2C3C=CC(C3)C2C1C (stereo not given) | inactive | –
15 | O=S(=O)(O)CCC(F)(F)C(F)(F)C(F)(F)C(F)(F)F | inactive | –
16 | O=S(=O)(OCC(F)(F)F)C(F)(F)C(F)(F)C(F)(F)C(F)(F)F | inactive | –
17 | O=C(O)C(F)(F)C(F)(F)C(F)(F)C(=O)O | inactive | –
18 | OCC(F)(F)C(F)(F)C(F)(F)C(F)(F)C(F)(F)C(F)(F)CO | inactive | –
19 | O=C=Nc1cccc2c(N=C=O)cccc12 | inactive | –
20 | CC(C)(C)c1cc(CCC(=O)NCCCCCCNC(=O)CCc2cc(C(C)(C)C)c(O)c(C(C)(C)C)c2)cc(C(C)(C)C)c1O | inactive | –
21 | CCN(CC)c1ccc2c(c1)Oc1cc(N(CC)CC)ccc1C21OC(=O)c2ccccc21 | inactive | –
22 | O=C(F)C1(F)C(F)(F)C(F)(F)C(F)(F)C(F)(F)C1(F)F | inactive | –
23 | Cc1cnccn1 | inactive | –
24 | Nc1cc([N+](=O)[O-])cc(Cl)c1O | inactive | –
25 | OCCCC(F)(F)C(F)(F)C(F)(F)C(F)(F)C(F)(F)C(F)(F)C(F)(F)C(F)(F)F | – | 18.9 µM (active) and 31.8 µM (active)
26 | O=C(O)C(F)(F)C(F)(F)C(F)(F)OC(F)(F)F | inactive | –
27 | CCN=C1C=CC(=C(c2ccc(N(CC)CC)cc2)c2ccc(N(CC)CC)cc2)c2ccccc21 | – | 1.74 µM (active)
28 | O=C(O)CCC(F)(F)C(F)(F)C(F)(F)F | inactive | –
29 | CCN(CC)c1ccc(C=O)cc1 | inactive | –

Biological target: human Peroxisome Proliferator-activated Receptor alpha (PPARa), PPARA (gene 5465) (UniProt Q07869)
Assay: ATG_PPARa_TRANS: Attagene TRANS-FACTORIAL HepG2 Assay for human Peroxisome Proliferator-activated Receptor alpha (PPARa) (AID 2283001; active means hit-call score of the fitted dose curve at least 0.9, where 1 is the maximum;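 on AC50: potency for gain of reporter signal over DMSO so agonist or activator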)
Conditions: not given
How it was run: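 HepG2, transient MRTU transfection, 24 h treatment. RT-PCR → FAM labelling → capillary electrophoresis. Fit vs DMSO, positive direction.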

Chain of human Peroxisome Proliferator-activated Receptor alpha (PPARa), PPARA (gene 5465) (Q07869 whole entry, looked up): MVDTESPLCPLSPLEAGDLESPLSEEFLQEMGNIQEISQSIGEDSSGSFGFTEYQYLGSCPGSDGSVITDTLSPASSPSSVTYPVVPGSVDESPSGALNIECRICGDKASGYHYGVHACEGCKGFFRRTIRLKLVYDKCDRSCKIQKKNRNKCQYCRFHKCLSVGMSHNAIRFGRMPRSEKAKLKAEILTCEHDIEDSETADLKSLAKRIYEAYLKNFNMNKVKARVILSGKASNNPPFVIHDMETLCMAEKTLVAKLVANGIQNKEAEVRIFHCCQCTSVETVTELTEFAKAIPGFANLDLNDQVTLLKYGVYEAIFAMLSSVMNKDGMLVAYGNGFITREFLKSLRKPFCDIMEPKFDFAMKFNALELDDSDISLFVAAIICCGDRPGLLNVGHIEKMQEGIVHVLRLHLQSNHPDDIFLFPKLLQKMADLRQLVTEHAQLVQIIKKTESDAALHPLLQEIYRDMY

Row | Structure (SMILES) | outcome | AC50
30 | CC(O)C#CC(C)O (stereo not given) | inactive | –
31 | FC(F)(F)C(F)(F)C(F)(F)CC1CO1 (stereo not given) | inactive | –
32 | OCC(O)CC(F)(F)C(F)(F)C(F)(F)C(F)(F)F (stereo not given) | inactive | –
33 | OC(O)C(F)(F)C(F)(F)F | inactive | –
34 | FC(F)(F)C(F)(F)C(F)(F)C(F)(F)C(F)(F)C(F)(F)CC[Si](Cl)(Cl)Cl | inactive | –
35 | CCCCCCCCCCCCC[N+](C)(C)Cc1ccccc1 | inactive | –
36 | CCn1c2ccccc2c2ccccc21 | inactive | –
37 | NC(=O)C(F)(F)C(F)(F)C(F)(F)F | inactive | –
38 | C=CC(=O)OCC(F)(F)C(F)(F)C(F)(F)COC(=O)C=C | inactive | –
39 | CC(C)(C)C(=O)C1C(=O)c2ccccc2C1=O | inactive | –
40 | O=S(=O)(OCC(F)(F)F)C(F)(F)C(F)(F)C(F)(F)C(F)(F)F | inactive | –
41 | CCCCCCCC/C=C\CCCCCCCC(=O)N(C)CC(=O)O | – | 2.02 µM (active)
42 | O=C(O)C(F)(F)C(F)(F)C(F)(F)C(=O)O | inactive | –
43 | OCC(F)(F)C(F)(F)C(F)(F)C(F)(F)C(F)(F)C(F)(F)CO | inactive | –
44 | Nc1cccnc1N | inactive | –
45 | Oc1ccc2c(c1)CCC2 | inactive | –
46 | O=C1C=CC(=O)N1c1ccccc1 | inactive | –
47 | Nc1cc([N+](=O)[O-])cc(Cl)c1O | inactive | –
48 | O=C(O)C(F)(F)C(F)(F)C(F)(F)OC(F)(F)F | – | 61.4 µM (active)
49 | O=C(O)CCC(F)(F)C(F)(F)C(F)(F)F | inactive | –

Biological target: human Peroxisome Proliferator-activated Receptor delta (PPARd), PPARD (gene 5467) (UniProt Q03181)
Assay: ATG_PPARd_TRANS: Attagene TRANS-FACTORIAL HepG2 Assay for human Peroxisome Proliferator-activated Receptor delta (PPARd) (AID 2283002; active means hit-call score of the fitted dose curve at least 0.9, where 1 is the maximum)
Conditions: not given
How it was run: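 Fluorescence from capillary electrophoresis of labelled RT-PCR reporter fragments gives the signal; DMSO sets baseline. Cells: HepG2 transiently carrying GAL4-UAS reporter units plus chimeric nuclear receptor-Gal4 proteins, exposed to chemicals for 24 h.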

Chain of human Peroxisome Proliferator-activated Receptor delta (PPARd), PPARD (gene 5467) (Q03181 whole entry, looked up): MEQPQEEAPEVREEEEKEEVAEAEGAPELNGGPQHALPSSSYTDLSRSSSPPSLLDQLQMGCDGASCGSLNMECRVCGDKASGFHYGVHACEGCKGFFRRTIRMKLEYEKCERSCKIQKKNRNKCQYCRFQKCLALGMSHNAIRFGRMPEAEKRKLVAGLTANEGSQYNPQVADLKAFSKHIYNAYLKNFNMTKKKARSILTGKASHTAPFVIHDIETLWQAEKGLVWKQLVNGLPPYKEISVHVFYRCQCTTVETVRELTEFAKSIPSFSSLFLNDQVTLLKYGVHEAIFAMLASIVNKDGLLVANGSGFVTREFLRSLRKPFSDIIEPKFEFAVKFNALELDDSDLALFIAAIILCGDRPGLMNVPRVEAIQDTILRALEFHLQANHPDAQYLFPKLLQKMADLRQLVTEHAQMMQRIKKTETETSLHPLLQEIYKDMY

Row | Structure (SMILES) | outcome
50 | CC(O)C#CC(C)O (stereo not given) | inactive
51 | NC(O)(C(F)(F)F)C(F)(F)F | inactive
52 | O=C=NCc1cccc(CN=C=O)c1 | inactive
53 | Cc1cc(O)c(C(C)(C)C)cc1C(C)(C)C | inactive
54 | CCCCCCCCCCCCC[N+](C)(C)Cc1ccccc1 | inactive
55 | CCn1c2ccccc2c2ccccc21 | inactive
56 | Cc1ccc(S(=O)(=O)C(I)I)cc1 | inactive
57 | COC(F)(C(F)F)C(F)(F)F (stereo not given) | inactive
58 | CC1=CC2C3C=CC(C3)C2C1C (stereo not given) | inactive
59 | CC(C)(C)C(=O)C1C(=O)c2ccccc2C1=O | inactive
60 | O=S(=O)(O)CCC(F)(F)C(F)(F)C(F)(F)C(F)(F)F | inactive
61 | CCCCCCCC/C=C\CCCCCCCC(=O)N(C)CC(=O)O | inactive
62 | O=C=Nc1cccc2c(N=C=O)cccc12 | inactive
63 | CCN(CC)c1ccc2c(c1)Oc1cc(N(CC)CC)ccc1C21OC(=O)c2ccccc21 | inactive
64 | Nc1cccnc1N | inactive
65 | O=C(F)C1(F)C(F)(F)C(F)(F)C(F)(F)C(F)(F)C1(F)F | inactive
66 | Oc1ccc2c(c1)CCC2 | inactive
67 | Cc1cnccn1 | inactive
68 | O=C1C=CC(=O)N1c1ccccc1 | inactive
69 | OCCCC(F)(F)C(F)(F)C(F)(F)C(F)(F)C(F)(F)C(F)(F)C(F)(F)C(F)(F)F | inactive
70 | CCN(CC)c1ccc(C=O)cc1 | inactive
